Results from article PMC5540273 (PLoS ONE, 2017).

What was measured:
Settings in all cases: concentration: 1 μM, replicates: in singlicate; n = 1
RIPK2 = tested on: RIPK2
RIPK4 = tested on: RIPK4
RIPK5 = tested on: RIPK5
ROCK1 = tested on: ROCK1
ROCK2 = tested on: ROCK2
ROS1 = tested on: ROS1
[1] = tested on: RPS6KA4(Kin.Dom.1-N-terminal)
[2] = tested on: RPS6KA4(Kin.Dom.2-C-terminal)
[3] = tested on: RPS6KA5(Kin.Dom.1-N-terminal)
[4] = tested on: RPS6KA5(Kin.Dom.2-C-terminal)
[5] = tested on: T1, RSK1(Kin.Dom.1-N-terminal)
T1 construct: gene RPS6KA1

[6] = tested on: T2, RSK1(Kin.Dom.2-C-terminal)
T2 construct: gene RPS6KA1

[7] = tested on: T3, RSK2(Kin.Dom.1-N-terminal)
T3 construct: gene RPS6KA3

[8] = tested on: T4, RSK2(Kin.Dom.2-C-terminal)
T4 construct: gene RPS6KA3

[9] = tested on: T5, RSK3(Kin.Dom.1-N-terminal)
T5 construct: gene RPS6KA2

[10] = tested on: T6, RSK3(Kin.Dom.2-C-terminal)
T6 construct: gene RPS6KA2

[11] = tested on: T7, RSK4(Kin.Dom.1-N-terminal)
T7 construct: gene RPS6KA6

[12] = tested on: T8, RSK4(Kin.Dom.2-C-terminal)
T8 construct: gene RPS6KA6

S6K1 = tested on: S6K1
SBK1 = tested on: SBK1
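Further: KINOMEscan kinase panel screen.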

| SMILES | %Inh (RIPK2) [%] | %Inh (RIPK4) [%] | %Inh (RIPK5) [%] | %Inh (ROCK1) [%] | %Inh (ROCK2) [%] | %Inh (ROS1) [%] | %Inh [1] [%] | %Inh [2] [%] | %Inh [3] [%] | %Inh [4] [%] | %Inh [5] [%] | %Inh [6] [%] | %Inh [7] [%] | %Inh [8] [%] | %Inh [9] [%] | %Inh [10] [%] | %Inh [11] [%] | %Inh [12] [%] | %Inh (S6K1) [%] | %Inh (SBK1) [%] |
| --- | --- | --- | --- | --- | --- | --- | --- | --- | --- | --- | --- | --- | --- | --- | --- | --- | --- | --- | --- | --- |
| COC(=O)c1c(-c2ccccc2)c2cc(Br)ccc2c(=O)n1Cc1ccc(NC(=O)CCC(=O)O)cc1 | 12 | 20 | 21 | 8 | 0 | 0 | 0 | 9 | 23 | 0 | 0 | 5 | 0 | 29 | 16 | 15 | 0 | 26 | 0 | 1 |
| COc1cccc(-n2cnc3c(N)ncnc32)c1 [SKF-97416] | 1 | 43 | 18 | 66 | 60 | 0 | 19 | 7 | 0 | 0 | 8 | 13 | 39 | 34 | 0 | 8 | 40 | 7 | 1 | 29 |
| Cc1nn2c(=O)cc(N3CCOCC3)nc2n1Cc1cccc(Cl)c1Cl [GSK2342769] | 10 | 9 | 0 | 0 | 0 | 0 | 0 | 0 | 16 | 0 | 0 | 0 | 9 | 3 | 25 | 0 | 5 | 0 | 1 | 14 |
| COc1cc2ncn(-c3cc(OCc4ccncc4Br)c(C(N)=O)s3)c2cc1OC [GW854278] | 26 | 0 | 9 | 11 | 0 | 6 | 2 | 0 | 0 | 7 | 0 | 22 | 19 | 0 | 20 | 0 | 25 | 7 | 0 | 2 |
| C[C@@H]1CC[C@H](C(=O)NC2CCCCC2)CN1c1cc(-c2ccc3c(N)n[nH]c3c2)nc(N)n1 [GSK2291363] | 5 | 29 | 0 | 94.4 | 93.1 | 28 | 5 | 0 | 32 | 0 | 31 | 6 | 32 | 28 | 23 | 6 | 11 | 26 | 8 | 14 |
| COc1cccc(C2=C(N(C)c3ccccc3)C(=O)NC2=O)c1 [SB-334865] | 17 | 19 | 0 | 0 | 12 | 0 | 8 | 0 | 20 | 0 | 0 | 0 | 0 | 5 | 11 | 5 | 0 | 19 | 10 | 0 |
| FC(F)(F)c1ccc(-c2ncn(CCCN3CCOCC3)c2-c2ccncc2)cc1 [SB-217780] | 0 | 61 | 0 | 27 | 0 | 0 | 1 | 11 | 0 | 0 | 11 | 6 | 0 | 28 | 32 | 19 | 1 | 44 | 0 | 13 |
| Cc1cccc(-c2cc(-c3c[nH]nc3-c3ccccn3)ccn2)c1 [GW679395] | 36 | 12 | 6 | 0 | 10 | 0 | 1 | 0 | 0 | 37 | 9 | 0 | 0 | 7 | 6 | 12 | 0 | 49 | 0 | 5 |
| CCc1ccc(-c2ccc3c(c2)-c2nn(C)cc2S(=O)(=O)N3C)cc1 | 0 | 0 | 0 | 0 | 0 | 0 | 0 | 0 | 0 | 0 | 2 | 41 | 15 | 63 | 10 | 32 | 0 | 21 | 22 | 0 |
| Cc1ccc(Oc2ccc(Nc3ncnc4cc[nH]c34)cc2C)cn1 | 8 | 36 | 14 | 0 | 0 | 11 | 0 | 1 | 16 | 2 | 5 | 8 | 0 | 0 | 16 | 16 | 9 | 6 | 7 | 44 |
| COc1ccc(-c2cc3c(C)nc(N)nc3n([C@H]3CC[C@H](O)CC3)c2=O)cn1 | 0 | 0 | 0 | 0 | 0 | 0 | 5 | 0 | 0 | 0 | 6 | 0 | 0 | 0 | 0 | 0 | 0 | 0 | 0 | 0 |
| Cc1cccc(-c2nc(Nc3ccc4c(cnn4C)c3)c3ccccc3n2)n1 [GW876731] | 0 | 10 | 0 | 41 | 0 | 12 | 12 | 0 | 0 | 0 | 32 | 0 | 26 | 0 | 24 | 0 | 8 | 0 | 0 | 10 |
| CN1C(=O)C(Nc2ccccc2)=C(c2ccccc2)C1=O [SB-300079] | 0 | 5 | 25 | 7 | 43 | 0 | 8 | 0 | 0 | 9 | 8 | 0 | 37 | 0 | 0 | 0 | 10 | 12 | 0 | 0 |
| COc1cc(Nc2ccnc3ccc(C(F)(F)F)cc23)cc(OC)c1OC [GW577382] | 64 | 1 | 0 | 0 | 15 | 9 | 10 | 0 | 6 | 13 | 18 | 0 | 98.3 | 32 | 4 | 20 | 0 | 21 | 1 | 5 |
| CN(C)c1cc(-c2ccc3c(N)n[nH]c3c2)nc(N)n1 [GSK2219329] | 0 | 15 | 0 | 0 | 0 | 10 | 8 | 0 | 18 | 0 | 11 | 0 | 0 | 0 | 0 | 4 | 0 | 14 | 2 | 7 |
| COc1cc2nccc(Nc3ccc(OCc4ccc(NC(C)=O)cc4)cc3)c2cc1OC.Cl [GW440135] | 61 | 0 | 0 | 13 | 6 | 0 | 0 | 0 | 0 | 12 | 0 | 0 | 19 | 0 | 4 | 0 | 2 | 0 | 9 | 5 |
| COc1cccc(C2=C(Nc3cccc(C(=O)O)c3)C(=O)NC2=O)c1 [SB-390770] | 7 | 0 | 0 | 25 | 7 | 32 | 0 | 0 | 32 | 0 | 0 | 0 | 4 | 15 | 8 | 0 | 20 | 10 | 6 | 18 |
| Nc1ncnc2c1ncn2-c1cccc(F)c1 [SKF-97560] | 100 | 29 | 26 | 38 | 28 | 4 | 0 | 45 | 0 | 3 | 31 | 0 | 23 | 0 | 9 | 0 | 21 | 0 | 36 | 25 |
| COc1cc(Nc2nccc(N3CCC(NC(=O)C(C)c4ccc(Cl)cc4)C3)n2)cc(OC)c1OC (stereo not drawn) [GSK1379757] | 0 | 0 | 16 | 0 | 0 | 31 | 0 | 0 | 0 | 0 | 21 | 0 | 2 | 1 | 0 | 0 | 0 | 5 | 0 | 12 |
| CCS(=O)(=O)c1ccc(OC)c(Nc2ncc(-c3ccc(F)cc3)o2)c1.Cl [GW591947] | 19 | 0 | 0 | 20 | 16 | 0 | 25 | 0 | 27 | 0 | 11 | 0 | 0 | 22 | 0 | 2 | 0 | 3 | 0 | 0 |
| O=C(Nc1n[nH]c2nc(-c3ccccc3)c(Br)cc12)C1CC1 [SB-708998] | 5 | 0 | 0 | 7 | 0 | 0 | 4 | 0 | 28 | 0 | 0 | 0 | 7 | 29 | 0 | 0 | 18 | 2 | 0 | 17 |
